A selection: hits, their analogues and other compounds. The true share with any hit is near 3.3%.
Jurkat NFkB inh: lowers PMA/ionomycin-induced NF-kB signal in Jurkat cells. PMA/ionomycin-induced NF-kB luciferase reporter, luminescence. inhibition, % at 4 µM. hit rate 0.53% among 330,000. AID 435003; in the data active = inhibition above about 50%
SMARCA2 activ: increases SMARCA2 function in MMTV reporter cells; MG213 cells, MMTV-luciferase reporter, dexamethasone, overnight; activation, % at 9.1 µM; hit rate 1% among 370,000; AID 652017; in the data active = activation above about 7.8%;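 also: 0% = vehicle wells and 100% = reference activator wells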
Gli-Sufu block: Gli-Sufu pathway antagonism | Sufu-KO-LIGHT fibroblasts, Gli luciferase reporter luminescence | inhibition, % at 5 µM | hit rate 0.74% among 340,000;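 active = inhibition above about 55%, limit read from the data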;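 also: 0% = DMSO-treated cells and 100% = wells with medium but no cells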
esBAF inh: blocks esBAF chromatin remodeling in mouse ES cells; reporter increase, % at 12.5 µM; Bmi1-luciferase knock-in reporter, 24 h; 100% = twice the neutral-well signal; hit rate 2% among 350,000; in the data active = activation above about 40%;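 also: 0% = median of the plate's neutral control wells and 100% = double that signal; a rise in the Bmi1 reporter signal indicates esBAF inhibition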
697 NFkB inh: inhibitors of the PMA/ionomycin-induced NF-kB reporter in 697 B cells; hit rate 0.33% among 330,000; inhibition, % at 4 µM; 697 B-cell NF-kB luciferase reporter, 16 h; AID 435022; in the data active = inhibition above about 35%
Jurkat NFkB conf: inhibitors of the PMA/ionomycin-induced NF-kB reporter in Jurkat cells, retest; inhibition, % at 4 µM; shares compounds with Jurkat NFkB inh; Jurkat NF-kB luciferase, 16 h; AID 435020; hit rate 27% among 2,700;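 active = inhibition reaching about 45% at 4 µM in either replicate, limit read from the data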;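 also: plate controls were PMA/ionomycin stimulated DMSO wells for no effect and unstimulated DMSO wells for full effect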
697 NFkB conf: inhibitors of the PMA/ionomycin-induced NF-kB reporter in 697 B cells, retest; shares compounds with 697 NFkB inh; 697 B-cell NF-kB luciferase, 16 h; inhibition, % at 4 µM; hit rate 35% among 2,000; AID 449746; in the data active = inhibition mostly above about 28%, no sharp cut-off; inactive = mostly below about 22%
Gli-Sufu confirm: confirmation of Gli-SUFU pathway antagonists; shares compounds with Gli-Sufu block; Sufu-KO-LIGHT cells, Gli luciferase reporter, luminescence; inhibition, % at 5 µM; hit rate 40% among 2,500;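 active = mean inhibition at 5 µM reaching about 45%, limit read from the data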;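 also: plate controls were DMSO-treated cells for no effect and wells lacking cells for full effect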
SufuKO cytotox: cytotoxic in Gli-SUFU antagonist counter-screen; hit rate 32% among 2,500; Sufu-KO-LIGHT cells cytotoxicity, ATP luminescence; shares compounds with Gli-Sufu block; cytotoxicity, % at 5 µM; AID 651994;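 active = mean cytotoxicity at 5 µM above about 25%, limit read from the data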;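 also: cells exposed to compound overnight for roughly 16 to 18 hours; plate controls were DMSO wells with cells for no effect and medium without cells for full effect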
Wnt3a cs: counter-screen for Gli-SUFU antagonists: Wnt3a reporter inhibition | shares compounds with Gli-Sufu block | Wnt-LIGHT cells, Wnt3a-driven luciferase reporter, luminescence | inhibition, % at 6.25 µM | hit rate 20% among 2,500;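 active = mean inhibition above about 25%, limit read from the data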
An asterisk follows results filed as active; i = inactive; / = no result given.

SMILES | Jurkat NFkB inh | SMARCA2 activ | Gli-Sufu block | esBAF inh | 697 NFkB inh | Jurkat NFkB conf | Gli-Sufu confirm | SufuKO cytotox | Wnt3a cs | others
C=CCn1c(SCc2c(C)noc2C)nc2ccccc2c1=O | 77.8* | 0.0 | 54.6 | / | 15.6 | 51.7* | 54.1* | 57.9* | -15.9
CC1(c2ccc3ccccc3c2)NC(=O)N(CC(=O)N2CCN(Cc3ccc(C#N)cc3)CC2)C1=O (stereo not given) | 57.9* | / | 67.5* | / | 48.2* | 67.7* | 71.5* | 21.4 | 32.2* | 697 NFkB conf=103.2*
COc1ccccc1/C=C/c1nc2ccc(OC(C)=O)cc2c(=O)o1 | 1.5 | 2.8 | -17.0 | 10.6 | 24.3 | / | / | / | /
N=c1cc(C2(O)CCCCC2)n2c(nc3ccccc32)s1 | -160.8 | 3.8 | -105.5 | / | -284.0 | -89.0 | / | / | / | 697 NFkB conf=-214.3
CN(C)CCn1c2ccccc2c2nc3ccc([N+](=O)[O-])cc3cc21 | 60.1* | 4.1 | 51.7 | / | -316.7 | 9.5 | 39.9 | 10.3 | -162.4 | 697 NFkB conf=-296.7
CC(=O)c1cc2c(C)c(C(=O)c3ccccc3)oc2cc1O | -185.9 | 3.4 | -88.9 | / | -362.4 | -92.7 | / | / | / | 697 NFkB conf=-302.8
Cc1ccc(N/C=C/c2onc(C)c2[N+](=O)[O-])cc1 | -221.1 | 3.1 | -115.4 | -10.0 | -243.3 | 7.9 | / | / | /
C(=N\Nc1nc2ccccc2s1)/c1ccc2c(c1)OCO2 | -204.6 | 4.5 | -74.0 | / | -332.9 | -90.6 | / | / | / | 697 NFkB conf=-264.2
CCC(=O)Nc1ccc2c(c1)C(=O)N(C)[C@@H]1CC[C@@H](CC(=O)N3CCc4ccccc4C3)O[C@@H]1CO2 | / | / | / | 1.5 | / | / | / | / | /
CCCCC(=O)NC(c1ccc(N(C)C)cc1)c1ccc2cccnc2c1O (stereo not given) | 53.6* | -3.6 | 87.6* | -59.2 | -22.7 | 76.9* | 85.9* | 36.8* | 93.3*
Cc1oc(-c2ccc(-c3ccccc3)cc2)nc1CN1CCN(CC(=O)N(C)C)CC1 | -14.9 | 2.7 | -79.3 | / | -267.3 | / | / | / | / | 697 NFkB conf=-262.8
CN1/C(=C\C(=O)c2ccco2)C(C)(C)c2ccccc21 | 57.3* | -2.7 | 84.4* | -24.3 | -69.0 | -0.2 | 81.2* | 35.2* | 24.1
CC(=O)Nc1cc(-c2nn(CC(=O)N3CCCCC3)c(=O)c3ccccc23)ccc1N1CCOCC1 | -10.1 | -0.1 | 50.7 | 2.1 | -28.2 | / | 15.6 | 8.9 | -24.8
Cc1c(-c2nc(-c3ccc(C(C)(C)C)cc3)no2)n(C)oc1=O | 59.8* | 6.2 | -133.7 | / | -418.1 | -30.6 | / | / | / | 697 NFkB conf=-412.7
CCCCC(=O)NC(c1ccc(N(CC)CC)cc1)c1ccc2cccnc2c1O (stereo not given) | 64.2* | -2.9 | 93.5* | -22.6 | -35.0 | 76.0* | 88.3* | 43.8* | 92.2*
O=C(C[C@@H]1C[C@@H]2c3cc(NC(=O)c4cccnc4)ccc3O[C@@H]2[C@@H](CO)O1)NCC1CC1 | / | / | / | 0.8 | / | / | / | / | /
CC1(C)CC(=O)c2c(O)cc(OCc3ccc(Br)cc3)cc2O1 | -152.6 | 3.6 | 95.8* | 67.1* | -137.0 | -68.5 | -40.5 | 21.8 | -123.5
CCCC(=O)NC(c1ccc(C)cc1)c1ccc2cccnc2c1O (stereo not given) | 52.0* | / | 89.2* | -53.3 | -10.4 | 85.8* | 85.1* | 49.6* | 86.9*
CCn1nc(C)c(CNC(=O)c2ccc(OC3CCN(Cc4ccccn4)CC3)cc2)c1C | 65.0* | -3.0 | 64.5* | -18.7 | 11.1 | 56.8* | 65.7* | 33.2* | 37.9*
CC(=O)/C(C#N)=C1\NC(=O)C(Cc2ccccc2C)S1 (stereo not given) | 19.2 | -0.4 | 5.6 | / | i | / | / | / | / | 697 NFkB conf=i
Cc1ccc(Nc2nc(-c3c(C)nc4ncccn34)cs2)cc1 | 67.6* | -3.1 | 57.0* | / | 19.9 | 48.5* | 64.1* | 62.1* | -61.4
CCN(CC)CCCNC(=O)/C(=C\c1cccn1C)NC(=O)c1cccs1 | -1.5 | -2.2 | 1.9 | / | 11.4 | / | / | / | /
CCCCC[n+]1cccc2c3ccccc3ccc21 | 52.2* | -6.9 | 73.8* | / | 60.1* | 46.4 | 84.8* | 27.3* | 32.6* | 697 NFkB conf=42.4*
O=C(N/N=C/c1ccccc1Cl)c1[nH]c2ccc(Br)cc2c1-c1ccccc1 | 63.7* | -0.3 | 67.8* | / | -231.3 | 54.2* | 58.0* | 61.5* | -17.2
CCCCC(=O)NC(c1ccc(Cl)cc1)c1ccc2cccnc2c1O (stereo not given) | 51.4* | -1.7 | 89.3* | -59.6 | -17.7 | 79.7* | 88.2* | 36.7* | 87.5*
SMILES | Jurkat NFkB inh | SMARCA2 activ | Gli-Sufu block | esBAF inh | 697 NFkB inh | Jurkat NFkB conf | Gli-Sufu confirm | SufuKO cytotox | Wnt3a cs | others
CCN1/C(=C/c2ccc3cc(C)ccc3[n+]2CC)Sc2cc(C)c(C)cc21 | 93.2* | -8.4 | 91.2* | -74.8 | 65.3* | 74.4* | / | / | / | 697 NFkB conf=79.8*
CC(=O)NC(c1ccc2ccccc2c1)c1ccc2cccnc2c1O (stereo not given) | 56.8* | -2.5 | 91.6* | -44.9 | -12.1 | 82.2* | 82.9* | 40.0* | 77.8*
CSc1ccc(C2Nc3cccc4cccc(c34)N2)cc1 | 30.2 | -2.0 | 8.6 | -8.8 | -265.9 | / | / | / | / | 697 NFkB conf=-70.6
CC[n+]1cccc(-c2nc3ccccc3s2)c1 | 5.0 | -7.2 | -1.5 | / | 0.9 | / | / | / | /
CC(C)C#Cc1cnc2c(c1)C(=O)N([C@H](C)CO)C[C@H](C)[C@@H](CN(C)C(=O)CN1CCOCC1)O2 | / | / | / | 5.6 | / | / | / | / | /
O=C(C[C@H]1CC[C@@H](NC(=O)c2ccc3c(c2)OCO3)[C@H](CO)O1)NC1Cc2ccccc2C1 | / | / | / | -1.9 | / | / | / | / | /
CC(NC(=O)c1ccc(F)cc1)C(c1cccs1)N1CCN(C)CC1 (stereo not given) | 13.5 | -0.7 | 2.4 | / | 16.7 | / | / | / | /
CCN(CC)c1ccc(/C=N/Nc2nc(C)cc(=O)[nH]2)c(O)c1 | 58.7* | -4.5 | 91.4* | -62.4 | -22.3 | -3.8 | 84.7* | 40.7* | 70.5*
c1ccc(-c2csc(Nc3ncccn3)n2)cc1 | -211.8 | 2.6 | -95.1 | / | -245.3 | -105.1 | / | / | /
O=C(Nc1ccc(S(=O)(=O)N2CCN(Cc3ccccc3)CC2)cc1)c1cnccn1 | 57.0* | -4.5 | 57.5* | -2.3 | -5.6 | 54.2* | 60.4* | 32.7* | 28.6*
Cc1ccc(OCc2nc(-c3cccs3)no2)c([N+](=O)[O-])c1 | -248.5 | 7.9* | -138.7 | / | -274.3 | -162.5 | / | / | / | 697 NFkB conf=-353.2
O=C(C[C@H]1CC[C@@H](NC(=O)Nc2ccc3c(c2)OCO3)[C@H](CO)O1)NCCCN1CCOCC1 | / | / | / | -2.6 | / | / | / | / | /
COc1ccc(C(=O)O/N=C(\N)c2ccccc2)c(OC)c1 | -133.7 | -1.7 | -63.7 | / | -298.9 | / | / | / | / | 697 NFkB conf=-482.7

Screening data as filed in PubChem.
